# Experimental data taken from PubChem BioAssay AID1578 (Sanford-Burnham Center for Chemical Genomics, 2009).
# About 3,000 (1%) of roughly 290,000 compounds were called active. Cut-off read from the data, not from the text of the source: active = inhibition mostly above about 36% (no sharp cut-off); inactive = mostly below about 34%. For the sample, actives were picked, then their nearest neighbours and some compounds at random.
# Assay: NOD1 signaling inhibitors, primary screen, cell-based, luminescence, uHTS (AID 1578);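 note: HEK-293T reporter cells stimulated with the NOD1 agonist gamma-tri-DAP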
# Conditions: NOD1-driven NF-kB luciferase reporter cells, at 4 µM, hits give high values
row,Compound,inhibition
1,Cc1ccccc1OCCCC(=O)Nc1nncs1,51.4% (active)
2,CC1(C)CC(N2CCCCC2)=CC(=[N+]2CCCCC2)C1,36.9% (inactive)
3,Cc1onc(C(=O)NN)c1C(=O)Nc1ncc(C(F)(F)F)cc1Cl,-8.1% (inactive)
4,COc1ccc(C(=O)C2CCN(CC(=O)Nc3ccc(OC)cc3OC)CC2)cc1,-10.7% (inactive)
5,CCOC(=O)c1c(C)[nH]c2c1-c1ccccc1C(=O)C2=O,106% (active)
6,COc1ccc(N2CCN(C(=O)CSc3nc4[nH]ncc4c(=O)n3-c3ccc(Br)cc3)CC2)cc1,8.7% (inactive)
7,Cc1ccc2nc(/C(C#N)=C\c3ccc([N+](=O)[O-])o3)[nH]c2c1,0.5% (inactive)
8,C=CCNC(=O)c1ccccc1NC(=O)COc1ccccc1,27.8% (inactive)
9,CN(C)CCC(=O)c1ccc2c(c1)OCO2,59.1% (active)
10,COc1ccc(C(=O)NCc2nnc(SCC(=O)N3CCCCC3)o2)cc1,-32.2% (inactive)
11,C[n+]1cn(/N=C/c2ccccc2)c2ccccc21,75.1% (active)
12,Clc1ccccc1-c1nn2c(-c3ccncc3)nnc2s1,64.5% (inactive)
13,Cc1ccc(C(C(=O)NC2CCCCC2)N(Cc2ccccc2)C(=O)Cc2c[nH]c3ccccc23)o1 (centres undefined),-26.2% (inactive)
14,NC(=O)N/N=C(/CCCCCC/C(=N\NC(N)=O)c1ccccc1)c1ccccc1,36.6% (active)
15,COc1ccc2[nH]c(=O)c(CN(CC3CCCO3)C(=S)Nc3ccc(C)cc3)cc2c1 (centres undefined),-18.3% (inactive)
16,Cc1cccc(/C=C/C(=O)c2ccc(NC3=NCCCS3)cc2)c1,32.1% (inactive)
17,Cc1c(NC(=O)c2ccccc2)c(=O)n(-c2ccccc2)n1C,-17.8% (inactive)

row,Compound,inhibition
1,CN(C)c1ccc(Nc2nc(N)c3ccccc3n2)cc1,73.8% (active)
2,C=CCSC1=NN2CCS(=O)(=O)N=C2S1,-14.6% (inactive)
3,CCOC(=O)c1cnn(-c2ccccc2)c1-n1cccc1C(=O)C(=O)N(C)C,-12.4% (inactive)
4,CC(C)C1Cc2c(sc3c2c(=O)n(Cc2ccccc2)c2nncn32)CO1 (centres undefined),12.9% (inactive)
5,CC(C)C(NC(=O)c1ccc(F)cc1)C(=O)NCC1CCCO1 (centres undefined),-6.2% (inactive)
6,CC1CCc2c(sc(NC(=O)c3ccco3)c2C(=O)O)C1 (centres undefined),14.4% (inactive)
7,O=C(CN1C(=O)/C(=C/c2ccccc2F)Sc2ccccc21)NCC1CCCO1 (centres undefined),9.1% (inactive)
8,Cc1nc(=S)c2c([nH]1)-c1ccccc1CC21CCCCC1,104% (active)
9,Fc1ccccc1/C=N/NC(=S)Nc1ccc(Cl)cc1Cl,-13.3% (inactive)
10,COc1ccc(CCNC(=O)c2ccc(-c3ccc([N+](=O)[O-])cc3)o2)cc1OC,38.5% (inactive)
11,Cc1cc(Br)c(S(=O)(=O)NCc2ccncc2)cc1C,26% (inactive)
12,CCOCCc1nnc(NC(=O)C(C)Oc2ccccc2)s1 (centres undefined),-60.4% (inactive)
13,Cc1ccccc1C(=O)OCc1cnc(Cl)s1,-8.8% (inactive)
14,CCOc1ccc(/C=C/C(=O)C(C(N)=O)=C2SCCS2)cc1,8.8% (inactive)
15,O=C(COc1ccc2ccc(=O)oc2c1)Nc1ccc(CCO)cc1,-6% (inactive)
16,Cc1cc(-c2ccc(C(C)C)c(S(=O)(=O)NCCN3CCC(C)CC3)c2)on1,-17.2% (inactive)
17,COc1ccc(C2C(C(=O)N3CCC(C)CC3)c3ccccc3C(=O)N2C)cc1 (centres undefined),-14.1% (inactive)
